Molecules are shown by their SMILES. The source made the active and inactive calls. How the source made its calls: active means hit-call score of the fitted dose curve at least 0.9, where 1 is the maximum; inactive means score below 0.9.

The term AC50 denotes the concentration giving half of the maximal activity seen.

A short description of this assay: ATG_GRE_CIS: Attagene CIS-FACTORIAL HepG2 Assay for human Glucocorticoid Response Elements (GRE) (AID 2282947). Particulars: HepG2 GRE cis-reporter, Attagene multiplex mRNA; actives raise or lower the signal. As to the method: ATG_CIS is a cell-based, multiplexed-readout assay that uses HepG2, a human liver cell line, with measurements taken at 24 hours after chemical dosing in a 24-well plate.ATG_GRE_CIS is one of 52 assay component(s) measured or calculated from the ATG_CIS assay. It is designed to make measurements of mRNA induction, a form of inducible reporter, as detected with fluorescence intensity signals by Reverse transcription polymerase chain reaction (RT-PCR) and Capillary electrophoresis technology.Data from the assay component ATG_GRE_CIS was analyzed into 1 assay endpoint. This assay endpoint, ATG_GRE_CIS, was analyzed with bidirectional fitting relative to DMSO as the negative control and baseline of activity. Using a type of inducible reporter, measures of mRNA for gain or loss-of-signal activity can be used to understand the reporter gene at the transcription factor-level as they relate to the gene NR3C1. Furthermore, this assay endpoint can be referred to as a primary readout, because this assay has produced multiple assay endpoints where this one serves a reporter gene function. To generalize the intended target to other relatable targets, this assay endpoint is annotated to the nuclear receptor intended target family, where the subfamily is steroidal.
Human liver HepG2 cells are transiently transfected with multiple reporter transcription units (MRTUs) in 6-well plates using FuGene 6 reagent (Roche; 3 ml FuGene/1 mg DNA). The MRTU constructs are regulated by a cis-regulating element (promoter). […] A major difference between the CIS and TRANS system is that in CIS activities of endogenous TFs are measured, whereas the TRANS assay evaluates changes in activities of exogenous, chimeric NR-Gal4 proteins. […] At the end of 24 hour incubation, total RNA was isolated using TriZol reagent (Invitrogen). The isolated RNA is then reverse-transcribed using oligo(dT) primer and Mo-MLV reverse transcriptase (Invitrogen) with DNAse I (Ambion) treatment for 30 min. The one-tenth of the produced cDNA was amplified by PCR using Taq DNA polymerase (Invitrogen) and two reporter sequence-specific primers. The PCR products were fluorescently labeled by primer extension with 6-arboxyfluorescein (6-FAM) 5'-labeled reporter sequence-specific primer (2 min at 95 C, 20 s at 68 C and 10 min at 72 C) and these products were digested with 5U of HpaI (New England Biolabs) for 2h at 37 C. The fragments were purified using Qiaquick PCR columns (Qiagen), analyzed on an ABI 3130xL genetic analyzer (Applied Biosystems) with peak positions identified by using a set of X-rhodamine (ROX)-labeled MapMarker1000 molecular weight standards (BioVentures). The raw capillary electrophoresis data was processed using Attagraph software (Attagene).
With `OCCCCC(F)(F)C(F)(F)C(F)(F)C(F)(F)F`, the molecule was classed as inactive.

As to `CCN=C1C=CC(=C(c2ccc(N(CC)CC)cc2)c2ccc(N(CC)CC)cc2)c2ccccc21`, the outcome was inactive.

Turning to `COc1ccccc1C=O`, the molecule was classed as inactive.

Take `CCc1cccc(C)c1N(C(=O)C(=O)O)C(C)COC` (stereo not given): the result was inactive.

For `CCn1c2ccccc2c2ccccc21`, the molecule was classed as inactive.

For `CC(C)Nc1ccc(NC(C)C)c2c1C(=O)c1ccccc1C2=O`, the outcome was inactive.

On to `CCOC(OCC)OCC`, for which the result was inactive.

`NC(=O)C(F)(F)C(F)(F)C(F)(F)C(F)(F)C(F)(F)C(F)(F)C(F)(F)F`: the molecule was called inactive.

As for `CCCCCCCCn1sc(Cl)c(Cl)c1=O`, the AC50 was 18.6 µM (active).

As to `Cc1ccc(S(=O)(=O)C(I)I)cc1`, the AC50 was 3.45 µM (active).

As for `O=C(F)C1(F)C(F)(F)C(F)(F)C(F)(F)C(F)(F)C1(F)F`, the call was inactive.

For `O=C(c1ccccc1)c1ccc(O)cc1O`, the result was inactive.

As for `c1ccc(C[P+](c2ccccc2)(c2ccccc2)c2ccccc2)cc1`, the result was inactive.

With `Cc1cc(C)c(O)c(C(C)(C)C)c1`, the call was inactive.

Take `COC(=O)c1ccc(C=O)cc1`: the molecule was classed as inactive.

As for `NCC(F)(F)C(F)(F)C(F)(F)C(F)(F)C(F)(F)C(F)(F)C(F)(F)C(F)(F)F`, the molecule was called inactive.

In the case of `C#CC(O)CCC` (stereo not given), the molecule was called inactive.

As to `OCCC(O)CO` (stereo not given), the result was inactive.

As to `CCc1cc(Cc2cc(CC)c(N)c(CC)c2)cc(CC)c1N`, the outcome was inactive.

`CC1=CCC(=O)O1`: the result was inactive.

`Oc1ccc2c(c1)CCC2`: the result was inactive.

Turning to `CCC(=O)OC(C)c1ccccc1` (stereo not given), the molecule was classed as inactive.

With `CO[Si](C)(CCC(F)(F)C(F)(F)C(F)(F)C(F)(F)C(F)(F)C(F)(F)F)OC`, the call was inactive.

Turning to `CC1=CC2C3C=CC(C3)C2C1C` (stereo not given), the result was inactive.

With `O=S(=O)(OCC(F)(F)F)C(F)(F)C(F)(F)C(F)(F)C(F)(F)F`, the outcome was inactive.

As for `CCOC(=O)CCC(C)=O`, the molecule was called inactive.

As to `CNS(=O)(=O)C(F)(F)C(F)(F)C(F)(F)C(F)(F)C(F)(F)C(F)(F)C(F)(F)C(F)(F)F`, the molecule was called inactive.

Consider `CCOC(C=C(C)CCC=C(C)C)OCC`, for which the call was inactive.

As to `Nc1cccnc1N`, the outcome was inactive.

Regarding `CC(C)(C)c1cc(CCC(=O)NCCCCCCNC(=O)CCc2cc(C(C)(C)C)c(O)c(C(C)(C)C)c2)cc(C(C)(C)C)c1O`, the molecule was classed as inactive.

In the case of `CN(C)C(C)(C)CO`, the result was inactive.

In the case of `CCC/C=C/CO`, the call was inactive.

For `CCCCCCCC/C=C\CCCCCCCC(=O)OCC(O)CO` (stereo not given), the molecule was classed as inactive.

Turning to `OCC(F)(F)C(F)(F)C(F)(F)CO`, the call was inactive.

Take `CCCCCCCCCCCCC[N+](C)(C)Cc1ccccc1`: the outcome was inactive.

On to `Oc1ccc(C2(c3ccc(O)c(C4CCCCC4)c3)CCCCC2)cc1C1CCCCC1`, for which the concentration at half-maximal activity (AC50) is 33.4 µM (active).

For `CCCCCC/C=C/CCCCCCCC(=O)O`, the molecule was classed as inactive.

For `CCOC(=O)CC(=O)C(F)(F)C(F)(F)F`, the call was inactive.

As for `Cc1cc(O)c(C(C)(C)C)cc1C(C)(C)C`, the molecule was called inactive.

With `Cc1cnccn1`, the molecule was classed as inactive.

Source of the values: PubChem BioAssay (EPA / NIEHS).
